The supplement of paper PMC10515830
Where a name gives a salt, the structure may show the parent alone.

Legend:
Details in all cases: 10 µM; exposure time 6 h
[1] = test system: Danio rerio larvae (5 dpf); assay: difference in excitability vs DMSO (percentage points); higher = more excitable than DMSO
Procedure, shortened: (§1)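 Wild-type zebrafish larvae at 5 dpf were kept in 96-well plates and exposed for 6 h to 100 µL egg water holding library compound at a final concentration of 10 µM. From 3 h into exposure, the plates were held at 28.5 ℃ and photographed every 6 s through a 3-h programme of moving lines and 100 ms, 400Hz tones. Each behaviour was scored by Z-LaP Tracker, a DeepLabCut model, and averaged over 48 larvae per compound. Every value gives the compound mean minus the vehicle control mean, in percentage points.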

[2] = test system: Danio rerio larvae (5 dpf); assay: difference in startle response vs DMSO (percentage points); higher = stronger startle than DMSO
Procedure, shortened: as §1

[3] = test system: Danio rerio larvae (5 dpf); assay: difference in activity during first hour vs DMSO (percentage points); higher = more activity than DMSO
Procedure, shortened: as §1

[4] = test system: Danio rerio larvae (5 dpf); assay: difference in habituation to acoustic stimuli vs DMSO (percentage points); higher = more habituation than DMSO
Procedure, shortened: as §1

[5] = test system: Danio rerio larvae (5 dpf); assay: difference in combined optomotor response to red, green and blue moving lines vs DMSO (percentage points); higher = stronger optomotor response than DMSO
Procedure, shortened: as §1

Structure (SMILES) | difference in excitability [1] | difference in startle response [2] | difference in activity during first hour [3] | difference in habituation to acoustic stimuli [4] | difference [5]
CC(CN1c2ccccc2Sc2ccccc21)N(C)C (stereo not given) [Promethazine (hydrochloride)] | 7.65 | -2.21 | 16.6 | -3.09 | 4.32
CCCCNC(=O)NS(=O)(=O)c1ccc(C)cc1 [Tolbutamide] | 1.04 | -0.31 | 15.1 | 0.867 | 0.664
FC(F)OC(Cl)C(F)(F)F (stereo not given) [Isoflurane] | 11.1 | 8.95 | -15.9 | -1.84 | -13
COc1ccc(OC)c(C(O)CNC(=O)CN)c1 (stereo not given) [Midodrine (hydrochloride)] | 7.59 | -5.94 | 6.73 | 0.23 | 5.44
CC(C)NCC(O)COc1ccc(CC(N)=O)cc1 (racemic) [(±)-Atenolol] | 3.98 | -0.206 | 8.47 | 1.78 | 1.82
CCc1c(C)[nH]c2c1C(=O)C(CN1CCOCC1)CC2 (stereo not given) [Molindone (hydrochloride)] | 4.99 | -3.27 | -7.67 | -1.62 | -2.83
CN(C)CCC(c1ccc(Br)cc1)c1ccccn1 (stereo not given) [Brompheniramine (maleate)] | 4.19 | -2.92 | -11.7 | -3.69 | 7.28
CC(c1cc2ccccc2s1)N(O)C(N)=O (stereo not given) [Zileuton] | 3.87 | -0.493 | -3.58 | -0.832 | 6
CC(C)(O)c1ccccc1CC[C@@H](SCC1(CC(=O)O)CC1)c1cccc(/C=C/c2ccc3ccc(Cl)cc3n2)c1 [Montelukast (sodium salt)] | 10.4 | 2.54 | -3.93 | 1.58 | 3.42
CNC(=O)c1ccc(N2C(=S)N(c3ccc(C#N)c(C(F)(F)F)c3)C(=O)C2(C)C)cc1F | 13.3 | 4.28 | -11 | -1.47 | -0.198
Cc1ccc(Cl)c(Nc2ccccc2C(=O)O)c1Cl [Meclofenamate (sodium salt)] | 11.1 | 12.4 | -18 | -13.1 | -19.7
Cc1ccccc1N1C(=O)c2cc(S(N)(=O)=O)c(Cl)cc2NC1C (stereo not given) [Metolazone] | 5.2 | 4.85 | -12.7 | 0.578 | 1.31
OC(CNCC(O)C1CCc2cc(F)ccc2O1)C1CCc2cc(F)ccc2O1 (stereo not given) [Nebivolol (hydrochloride)] | 9.49 | -4.14 | 2.55 | -2.7 | -10.6
CC1(C)NC(=O)N(c2ccc([N+](=O)[O-])c(C(F)(F)F)c2)C1=O [Nilutamide] | 3 | -2.08 | -12.2 | 3.08 | -5.94
CC(=O)[C@]1(O)Cc2c(O)c3c(c(O)c2[C@@H](O[C@H]2C[C@H](N)[C@H](O)[C@H](C)O2)C1)C(=O)c1ccccc1C3=O [Idarubicin (hydrochloride)] | 12.5 | -1.2 | -5.02 | 1.34 | -1.01
COc1nc(N)nc2c1ncn2[C@@H]1O[C@H](CO)[C@@H](O)[C@@H]1O [Nelarabine] | 19.6 | 1.82 | -4.45 | -0.162 | 2.02
COc1c(C)c2c(c(O)c1C/C=C(\C)CCC(=O)OCCN1CCOCC1)C(=O)OC2 [Mycophenolate Mofetil] | 7.89 | -4.66 | -3.09 | -2.74 | 1.02
CS(=O)(=O)OCCCCOS(C)(=O)=O [Busulfan] | 1.08 | 2.56 | 2.59 | 2.63 | 3.07
CCCS(=O)(=O)Nc1ccc(F)c(C(=O)c2c[nH]c3ncc(-c4ccc(Cl)cc4)cc23)c1F | -2.43 | -1.48 | -5.03 | 2.88 | -0.602
COc1ccc(CC2c3cc(OC)c(OC)cc3CC[N+]2(C)CCC(=O)OCCCCCOC(=O)CC[N+]2(C)CCc3cc(OC)c(OC)cc3C2Cc2ccc(OC)c(OC)c2)cc1OC (stereo not given) [Atracurium (besylate)] | 5.62 | -4.13 | -9.46 | -3.02 | -3.83
Nc1ccn([C@@H]2O[C@H](CO)[C@@H](O)C2(F)F)c(=O)n1 [Gemcitabine] | -0.256 | -0.373 | -2.75 | -1.87 | 2.24
Nc1cc(N2CCCCC2)nc(N)[n+]1[O-] [Minoxidil] | 2.04 | 3.09 | -1.78 | -5.41 | -0.063
C[C@@H](c1ncncc1F)[C@](O)(Cn1cncn1)c1ccc(F)cc1F [Voriconazole] | 4.54 | 3.6 | -18.9 | 3.51 | 5.07
CNCCC(Oc1ccc(C(F)(F)F)cc1)c1ccccc1 (stereo not given) [Fluoxetine (hydrochloride)] | 2.79 | -8.12 | -19.3 | -5.89 | -6.12

Structure (SMILES) | difference in excitability [1] | difference in startle response [2] | difference in activity during first hour [3] | difference in habituation to acoustic stimuli [4] | difference [5]
O=C(O)c1ccc(-n2nc(-c3ccccc3O)nc2-c2ccccc2O)cc1 [Deferasirox] | 1.98 | -2.31 | 17.7 | 2.04 | 5.07
O=c1[nH]c(=O)n([C@H]2C[C@H](O)[C@@H](CO)O2)cc1I [Idoxuridine] | 6.91 | 0.604 | -3.04 | 5.55 | 2.86
CCOC(=O)C1=C(C)NC(C)=C(C(=O)OC)C1c1cccc(Cl)c1Cl (racemic) [(±)-Felodipine] | 0.706 | -2.36 | -22.2 | -10.8 | -16.5
COc1ccc(Cl)cc1C(=O)NCCc1ccc(S(=O)(=O)NC(=O)NC2CCCCC2)cc1 [Glyburide (potassium salt)] | 9.95 | 5.16 | 10.9 | -3.8 | 7.83
CCCCNc1ccc(C(=O)OCCOCCOCCOCCOCCOCCOCCOCCOCCOC)cc1 [Benzonatate] | 6.12 | 1.4 | -1.8 | 6.2 | -0.0866
CC[C@]1(O)C[C@H]2CN(CCc3c([nH]c4ccccc34)[C@@](C(=O)OC)(c3cc4c(cc3OC)N(C=O)[C@H]3[C@@](O)(C(=O)OC)[C@H](OC(C)=O)[C@]5(CC)C=CCN6CC[C@]43[C@@H]65)C2)C1 [Vincristine (sulfate)] | 3.18 | 3.21 | -4.31 | -2.03 | 1.46
CCOCCn1c(N2CCCN(C)CC2)nc2ccccc21 [Emedastine (fumarate)] | 5.25 | 8.02 | 5.05 | 0.658 | -3.97
Cc1cc(C2CCCCC2)n(O)c(=O)c1 [Ciclopirox] | 3.8 | -2.37 | 8.43 | 5.39 | 8.2
CC(=O)NO [Acetohydroxamic Acid] | 12 | 9 | -12.9 | 3.36 | -4.35
Nc1ncn([C@H]2C[C@H](O)[C@@H](CO)O2)c(=O)n1 [Decitabine] | -2.79 | -4.56 | -0.853 | 0.137 | 4.38
O=C(C1CCCCC1)N1CC(=O)N2CCc3ccccc3C2C1 (stereo not given) [Praziquantel] | 27.3 | 13.2 | -17.7 | 11 | 10.4
O=C1[C@@H]2[C@H]3CC[C@H](C3)[C@@H]2C(=O)N1C[C@@H]1CCCC[C@H]1CN1CCN(c2nsc3ccccc23)CC1 [Lurasidone] | -9.91 | 6.61 | -1.19 | -11.8 | -17
CCOC(=O)[C@H](CCc1ccccc1)N[C@@H](C)C(=O)N1Cc2ccccc2C[C@H]1C(=O)O [Quinapril (hydrochloride)] | -1.99 | -2.06 | 12.4 | -0.155 | 2.4
COc1ccc(-c2ccc3cc(C(=O)O)ccc3c2)cc1C12CC3CC(CC(C3)C1)C2 [Adapalene] | -8.45 | 3.9 | -0.172 | -5 | 3.86
CCCNC(C)C(=O)Nc1c(C)csc1C(=O)OC (stereo not given) [Articaine (hydrochloride)] | 2.22 | -2.43 | 5.22 | 0.219 | -0.0299
CSc1ccc2c(c1)N(CCC1CCCCN1C)c1ccccc1S2 (stereo not given) [Thioridazine (hydrochloride)] | 19.8 | -0.778 | 12.9 | -8.21 | -5
OCCN1C[C@H](O)[C@@H](O)[C@H](O)[C@H]1CO [Miglitol] | 8.03 | 3.24 | -0.913 | -2.04 | 8.24
CC(=O)N(CC(O)CO)c1c(I)c(C(=O)NCC(O)CO)c(I)c(C(=O)NCC(O)CO)c1I (stereo not given) [Iohexol] | 1.55 | 0.754 | 5.28 | -1.14 | -0.849
O=C1CN2Cc3c(ccc(Cl)c3Cl)N=C2N1 [Anagrelide (hydrochloride)] | 11.5 | -3.44 | -9.48 | 7.77 | 3.07
CCC(C)n1ncn(-c2ccc(N3CCN(c4ccc(OCC5COC(Cn6cncn6)(c6ccc(Cl)cc6Cl)O5)cc4)CC3)cc2)c1=O (stereo not given) [Itraconazole] | 15.4 | -0.629 | -2.15 | -5.43 | 4.73
O=P(O)(O)C(O)(Cn1ccnc1)P(=O)(O)O [Zoledronic Acid (hydrate)] | -0.91 | -0.172 | 2.53 | 0.128 | 6.76
NC(=O)c1cn(Cc2c(F)cccc2F)nn1 [Rufinamide] | 3.01 | 4.27 | 8.13 | 0.975 | 7.5
Clc1ccc(COC(Cn2ccnc2)c2ccc(Cl)cc2Cl)c(Cl)c1 (stereo not given) [Miconazole (nitrate)] | 9.53 | -10.9 | -23.5 | -11.4 | -18.4
